Assay outcomes (PubChem)
Sampled rows, rich in hits. Any-hit rate of the full collection: about 2.5%.
AI-2 QS mod = modulates the Vibrio harveyi AI-2 quorum sensing system. Vibrio harveyi JMH597 AI-2 luminescence/OD600 ratio, 9 h; hits give low values; strain lacks LuxN and CqsS sensors; 0 = neutral-control median. activity change, % at 7.5 µM. 300,000 compounds, 0.4% hits. AID 2094; in the data active = activity change below about -75%, passing the limit was not always enough; inconclusive = no clear call, values can overlap the other calls;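 note: luminescence divided by OD600 gain over 9 h not by final OD600 alone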
SUMO Mot1 rescue = SUMOylation pathway inhibition by Mot1-301 growth rescue; growth rescue, % at 18.8 µM; S. cerevisiae Mot1-301 growth rescue, ATP luminescence, 38.5C; percent above DMSO median, 100 means doubled; 320,000 compounds, 1% hits;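 active = every valid replicate shows activation above 250% relative to neutral control wells; inactive = the rest, any valid replicate at or below 250%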;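 note: OY570 slx delta 5 strain wells were the positive control but not used for scaling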
Efflux pump inh = inhibitors of Candida antifungal efflux pumps expressed in yeast. inhibition, % at 10 µM. S. cerevisiae Candida pump triplex, Nile Red efflux. 330,000 compounds, 0.44% hits;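 active = plate passing quality check with inhibition over a set limit, or well fluorescence over plate mean plus 4 SD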;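 note: Nile Red retained in pooled yeast measured as flow cytometry median fluorescence; 0% = buffer negative control and 100% = Enniatin B positive control; higher means more Nile Red kept so more efflux inhibition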
V-ATPase pHluor = regulators of yeast V-ATPase proton transport; S. cerevisiae, pHLuorin cytosolic pH fluorescence; response, % at 10 µM; 350,000 compounds, 0.37% hits; in the data active = response mostly above about 7.3%, no sharp cut-off; inactive = mostly below about 5.4%; note: actives read high
ATG4B inhibitor = inhibitors of human ATG4B cysteine protease. 340,000 compounds, 0.51% hits. inhibition, % at 8.33 µM. ATG4B cleavage of LC3-PLA2, NBD-HPC fluorescence, 1 h; in the data active = inhibition above about 40%
Target sequence (Q9Y4P1 whole entry, looked up): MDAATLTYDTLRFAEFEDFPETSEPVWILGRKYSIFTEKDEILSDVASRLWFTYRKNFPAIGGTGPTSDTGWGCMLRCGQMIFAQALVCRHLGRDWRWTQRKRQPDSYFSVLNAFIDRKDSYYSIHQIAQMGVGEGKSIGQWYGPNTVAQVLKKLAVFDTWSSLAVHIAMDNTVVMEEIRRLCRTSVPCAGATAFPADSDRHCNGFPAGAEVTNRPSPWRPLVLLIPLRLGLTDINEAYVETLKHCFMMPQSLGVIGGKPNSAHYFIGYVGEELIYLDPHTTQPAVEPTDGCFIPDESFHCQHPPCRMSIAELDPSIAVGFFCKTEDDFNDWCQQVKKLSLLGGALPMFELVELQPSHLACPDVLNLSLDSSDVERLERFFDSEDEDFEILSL
JMH597 growth rt = retest: blocks Vibrio harveyi JMH597 growth. 750 compounds, 1% hits. shares compounds with AI-2 QS mod. OD600 absorbance, 9 h; lacks LuxN and CqsS sensors. growth inhibition, % at 7.5 µM. AID 2726;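 active = every replicate shows growth inhibition above 50%; inconclusive = at least half, but not all, replicates pass that cutoff; inactive = fewer than half of replicates pass it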
BB721 lum counter = retest counter-screen: BB721 constitutive quorum sensing luminescence decrease | 750 compounds, 95% hits | shares compounds with AI-2 QS mod | Vibrio harveyi BB721 luminescence, 9 h | AID 2727 | inhibition, % at 7.5 µM;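 active = inhibition above about 80% in every replicate, not just on average, limit read from the data; inconclusive = at least half of replicates past the limit, but not all; inactive = fewer than half of replicates past the limit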
BB721 growth = retest: blocks Vibrio harveyi BB721 growth; shares compounds with AI-2 QS mod; growth inhibition, % at 7.5 µM; OD600 absorbance, 9 h; 750 compounds, 3% hits;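 active = every replicate shows growth inhibition above 50%; inconclusive = at least half but not all replicates above 50% inhibition; inactive = under half of replicates above 50% inhibition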
AI-2 QS JMH597 = Vibrio harveyi AI-2 signaling luminescence modulation – JMH597 strain, confirmation | shares compounds with AI-2 QS mod | Vibrio harveyi JMH597 AI-2 quorum sensing luminescence, 9 h; luxN and CqsS knockout, AI-2 only | inhibition, % at 7.5 µM | 750 compounds, 97% hits | AID 2736;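 active = every replicate shows more than 75% inhibition of signal versus neutral control wells; inconclusive = half to three quarters of replicates exceed 75% inhibition; inactive = fewer than half of replicates exceed 75% inhibition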
An asterisk follows results filed as active.

Results for C[C@@H]1CCC(=O)N(C[C@@H](C)CSc2ccc(Br)cc2)CC1 ?
SUMO Mot1 rescue: -8; Efflux pump inh: 0; V-ATPase pHluor: 0; ATG4B inhibitor: 11

What do the screens show for `CC(=O)c1ccc(NC(=O)COC(=O)c2ccc(F)cc2F)cc1`?
AI-2 QS mod: -90*; SUMO Mot1 rescue: 10; Efflux pump inh: 0; V-ATPase pHluor: 2; ATG4B inhibitor: -4; JMH597 growth rt: 14; BB721 lum counter: 97*; BB721 growth: -13; AI-2 QS JMH597: 98*

Results for O=C(/C=C/c1cccs1)NCc1cccs1 ?
AI-2 QS mod: -83*; SUMO Mot1 rescue: 21; Efflux pump inh: 0; V-ATPase pHluor: 3; ATG4B inhibitor: -1; JMH597 growth rt: 9; BB721 lum counter: 92*; BB721 growth: 6; AI-2 QS JMH597: 92*

How did CCOc1ccc(N(CC(=O)N2CCN(Cc3ccccc3)CC2)S(C)(=O)=O)cc1 do in these assays?
AI-2 QS mod: 4; SUMO Mot1 rescue: 226; Efflux pump inh: 0; V-ATPase pHluor: -2; ATG4B inhibitor: -9

Results for CCOC(=O)C1CCN(S(=O)(=O)c2c[nH]c(=O)[nH]c2=O)CC1 ?
AI-2 QS mod: 15; SUMO Mot1 rescue: -15; Efflux pump inh: 0; V-ATPase pHluor: 4; ATG4B inhibitor: 5

How did Cc1ccc(C(=O)N/C(=C\c2cccs2)C(=O)NCCCn2ccnc2)cc1 do in these assays?
AI-2 QS mod: 9; SUMO Mot1 rescue: -21; Efflux pump inh: 0; V-ATPase pHluor: 6; ATG4B inhibitor: 2

What do the screens show for `CC1(c2ccc3c(c2)OCO3)NC(=O)N(CC(=O)Nc2ccc(N3CCOCC3)cc2)C1=O` (stereo not given)?
AI-2 QS mod: -88*; SUMO Mot1 rescue: -3; Efflux pump inh: 0; V-ATPase pHluor: 2; ATG4B inhibitor: -20; JMH597 growth rt: 0; BB721 lum counter: 88*; BB721 growth: -6; AI-2 QS JMH597: 94*

Results for Cc1ccccc1OCCNc1cc(N2CCCCC2)ccc1[N+](=O)[O-] ?
AI-2 QS mod: 17; SUMO Mot1 rescue: 380; Efflux pump inh: 0; V-ATPase pHluor: -2; ATG4B inhibitor: 2

What do the screens show for `Clc1cccc(CON/C=N/c2ncnc3sccc23)c1`?
AI-2 QS mod: -92*; SUMO Mot1 rescue: 23; Efflux pump inh: 0; V-ATPase pHluor: -1; ATG4B inhibitor: 12; JMH597 growth rt: 44; BB721 lum counter: 96*; BB721 growth: 0; AI-2 QS JMH597: 98*

What do the screens show for `COc1cc(/C=N/NC(=O)CC#N)ccc1Oc1nc(Cl)ncc1F`?
AI-2 QS mod: -1; SUMO Mot1 rescue: -16; Efflux pump inh: 0; V-ATPase pHluor: -8; ATG4B inhibitor: 4

How did COc1ccc(OC)c(NC(=O)COC(=O)CCc2nc3ccccc3c(=O)[nH]2)c1 do in these assays?
SUMO Mot1 rescue: 11; Efflux pump inh: 0; V-ATPase pHluor: 1; ATG4B inhibitor: -13

How did C(=N\NCc1ccccc1)/c1ccc2ncccc2c1 do in these assays?
AI-2 QS mod: -95*; SUMO Mot1 rescue: -28; Efflux pump inh: 0; V-ATPase pHluor: 2; ATG4B inhibitor: -10; JMH597 growth rt: 0; BB721 lum counter: 98*; BB721 growth: -7; AI-2 QS JMH597: 99*

How did O=C(CCl)Nc1ccc(N=Nc2ccccc2)cc1 do in these assays?
AI-2 QS mod: -91*; V-ATPase pHluor: -2; ATG4B inhibitor: -15; JMH597 growth rt: 74*; BB721 lum counter: 100*; BB721 growth: 103*; AI-2 QS JMH597: 99*

Results for CCCCCC(=O)Nc1ccc(C(=O)CN2C(=O)NC3(CCCCCC3)C2=O)cc1 ?
AI-2 QS mod: -3; SUMO Mot1 rescue: -10; Efflux pump inh: 0; V-ATPase pHluor: 1; ATG4B inhibitor: -7

Results for Nc1c(S(=O)(=O)c2ccccc2)nnn1-c1ccccc1 ?
AI-2 QS mod: -97*; SUMO Mot1 rescue: -12; Efflux pump inh: 0; V-ATPase pHluor: -1; ATG4B inhibitor: 4; JMH597 growth rt: 11; BB721 lum counter: 100*; BB721 growth: -40; AI-2 QS JMH597: 100*

Results for CCc1ccc(NC(=O)COc2ccc(Br)cn2)cc1 ?
AI-2 QS mod: -84*; SUMO Mot1 rescue: 7; Efflux pump inh: 0; V-ATPase pHluor: 0; ATG4B inhibitor: 0; JMH597 growth rt: -16; BB721 lum counter: 95*; BB721 growth: 1; AI-2 QS JMH597: 96*

What do the screens show for `CCCn1c(SC(C)C(=O)NCC2CCCO2)nc2sc3c(c2c1=O)CCC3` (stereo not given)?
AI-2 QS mod: 9; SUMO Mot1 rescue: 172; Efflux pump inh: 0; V-ATPase pHluor: 2; ATG4B inhibitor: 20

How did O=C1[C@H](Cc2ccccc2)NCCCC[C@@H](c2ccc(Cl)cc2)N1Cc1ccccc1 do in these assays?
V-ATPase pHluor: 21; ATG4B inhibitor: -11

Results for O=C(Nc1cc(-c2ccccc2)[nH]n1)c1ccccc1F ?
AI-2 QS mod: -86*; SUMO Mot1 rescue: 27; Efflux pump inh: 0; V-ATPase pHluor: 0; ATG4B inhibitor: 1; JMH597 growth rt: 12; BB721 lum counter: 92*; BB721 growth: -3; AI-2 QS JMH597: 94*

Results for COc1ccccc1NC(=O)C1=C(C)NC(=O)NC1c1ccccc1[N+](=O)[O-] (stereo not given) ?
AI-2 QS mod: 47; SUMO Mot1 rescue: -2; Efflux pump inh: 0; V-ATPase pHluor: 0; ATG4B inhibitor: -11

Results for C/C(=N/Nc1ccc(C(=O)c2c(C)cc3ccccn23)cc1[N+](=O)[O-])c1ccc(O)cc1 ?
V-ATPase pHluor: -4; ATG4B inhibitor: 1

How did Cc1ccc(Oc2ccc(NC(=O)c3ccco3)cc2)cc1 do in these assays?
AI-2 QS mod: -97*; SUMO Mot1 rescue: 23; Efflux pump inh: 0; V-ATPase pHluor: -2; ATG4B inhibitor: 11; JMH597 growth rt: 43; BB721 lum counter: 100*; BB721 growth: inconclusive; AI-2 QS JMH597: 100*

How did CCc1ccc(CCC(=O)Nc2ccc(C(C)=O)cc2)o1 do in these assays?
AI-2 QS mod: -94*; SUMO Mot1 rescue: 143; Efflux pump inh: 0; V-ATPase pHluor: -2; ATG4B inhibitor: 1; JMH597 growth rt: 8; BB721 lum counter: 98*; BB721 growth: -15; AI-2 QS JMH597: 99*

How did COc1ccc(CNC(=O)Nc2ccccc2)cc1 do in these assays?
AI-2 QS mod: -88*; SUMO Mot1 rescue: 1; Efflux pump inh: 0; V-ATPase pHluor: -2; ATG4B inhibitor: 1; JMH597 growth rt: 5; BB721 lum counter: 95*; BB721 growth: 22; AI-2 QS JMH597: 96*
